According to PubChem BioAssay:

Target: Streptavidin (Streptomyces avidinii) (UniProt P22629)
Sequence (P22629 whole entry, looked up): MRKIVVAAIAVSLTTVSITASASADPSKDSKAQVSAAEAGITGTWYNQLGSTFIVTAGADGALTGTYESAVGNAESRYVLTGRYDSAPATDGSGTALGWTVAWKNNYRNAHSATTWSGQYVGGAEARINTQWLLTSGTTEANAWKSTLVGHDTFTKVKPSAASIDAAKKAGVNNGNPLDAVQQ
Experiment: compounds binding control protein streptavidin – biophysical, small-molecule microarray, 635/667 nm fluorescence, artefact control for SMM compound annotation, primary screen (AID 1147);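 note: signal reflects streptavidin binding to arrayed compounds as a control protein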
Conditions: higher = more signal
O=C1[C@H]2C=C(Br)[C@H](C[C@@H]2OCCCCCCO)[C@@]12CO2 gave a composite z-score of -0.29.
With C=CCNC(=O)[C@@H]1[C@H]2C(=O)O[C@H](c3ccccc3)[C@H](c3ccccc3)N2[C@H](c2ccc(OCCO)cc2)[C@@]12C(=O)N(C(=O)OCCOC)c1ccc(C#CCNC(N)=O)cc12 the composite z-score was 0.348.
For O=C1NC(=O)C2C1C=CC(C(O)c1ccc(I)cc1)N2Nc1ccccn1 (centres undefined), the composite z-score was 0.242.
With COc1cc2c(cc1OC)CN(C(=O)[C@H]1[C@@H]3C(=O)O[C@@H](c4ccccc4)[C@@H](c4ccccc4)N3[C@@H](c3ccccc3OCCO)[C@]13C(=O)Nc1ccc(C#CCCO)cc13)CC2 the composite z-score was 0.225.
With C=CCC(OC(C)=O)[C@@H]1[C@@H](N(Cc2ccc(-c3cccc(C(F)(F)F)c3)o2)C(=O)c2cccc3ccccc23)c2cc(OCCCO)ccc2N1C(=O)Cc1ccc2ccccc2c1 (some centres undefined) the composite z-score was -0.253.
C=CCN1C(=O)[C@]2(O[C@H](CCO)[C@@H]([Si](C)(C)c3ccc(OC)cc3)[C@@H]2C)c2cc(N(C=O)c3ccccc3)ccc21 gave a composite z-score of 0.0699.
Work on COC(=O)c1c2oc(c1C(=O)OC)C(=O)NC1(CCCCC1)c1cn(nn1)C[C@H](Cc1ccccc1)NC(=O)N[C@H](CO)CC2 yielded a composite z-score of 1.05.
Compound CCN(CC)c1ccc(N2CC=CC34O[C@@H]5C=CCOC(=O)[C@@H]5[C@H]3C(=O)N(CCCCCCO)[C@@H]4C2=O)cc1 (some centres undefined) has a composite z-score of -0.881.

Tested on: not listed separately
Experiment: probe aInhba binding on compound microarray – biochemical, small-molecule microarray, 635/667 nm fluorescence, primary screen (AID 1148);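 note: score merges 667nm spot fluorescence with signal-to-noise for antibody binding to printed compounds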
Conditions: higher = more signal
Work on COC(=O)[C@@]1(Cc2ccc(OC)cc2)[C@H]2c3cc(C(=O)N4CCCC4)n(CCc4ccc(O)c(O)c4)c3C[C@H]2CN1C(=O)c1ccccc1 yielded a composite z-score of 0.147.
CC(CO)N1C(=O)[C@@H]2C3C(=O)OCCC/C=C\[C@H]3OC23C=CCN(CCN2CCOCC2)C(=O)[C@@H]13 (some centres undefined) gave a composite z-score of -0.201.
Compound CC1CC/C=C\[C@H]2OC34C=CCN(Cn5nnc6ccccc65)C(=O)[C@H]3N(CCCCCO)C(=O)[C@@H]4C2C(=O)O1 (some centres undefined) has a composite z-score of -0.176.
Work on COC(=O)C(CC#Cc1ccc2c(c1)[C@]1(C(=O)N2)[C@H](c2ccccc2OCCO)N2[C@H](c3ccccc3)[C@H](c3ccccc3)OC(=O)[C@H]2[C@@H]1C(N)=O)C(=O)OC yielded a composite z-score of 1.26.
Work on COC(=O)[C@@]1(Cc2ccc(OC)cc2)[C@H]2c3cc(C(=O)N4CCCC4)n(CCSCCO)c3C[C@H]2CN1C(=O)c1ccccc1 yielded a composite z-score of 0.257.
C=CC[C@@]1(C(=O)N2CCCCC2)N=C(c2ccc(OCCCO)cc2)O[C@@H]1c1ccccc1CN=[N+]=[N-] gave a composite z-score of 0.233.
With CCOC(=O)C1=C[C@@H](C(C)C)N(S(=O)(=O)c2ccc(C)cc2)[C@H]1c1ccccc1F the composite z-score was 0.0816.
Compound NC(=O)[C@@]1(Cc2ccccc2)N=C(c2ccc(OCCCO)cc2)O[C@H]1c1ccccc1 has a composite z-score of 0.196.
COc1cc2c(cc1O)C(c1cccs1)N(Cc1ccc([N+](=O)[O-])o1)CC2 (centres undefined) gave a composite z-score of 0.167.
For COCCCNC(=O)[C@@]1(Sc2ccc(C)cc2)CC(=O)N(Cc2ccccc2Cl)[C@@H]1c1ccc(CO)cc1, the composite z-score was -0.0331.
For O=C1N(CCS(=O)(=O)c2ccccc2)c2ccccc2[C@@H]2OC(c3ccc(OCCCO)cc3)=N[C@]12Cc1ccccc1, the composite z-score was 0.0091.
[N-]=[N+]=Nc1ccccc1C[C@]1(C(=O)N2CCCCC2)COC(c2ccc(OCCCO)cc2)=N1 showed a composite z-score of 0.0108.
In the case of COc1ccc(CCNC(=O)[C@@]2(c3ccc([N+](=O)[O-])cc3)CC(=O)N(CC34CC5CC(CC(C5)C3)C4)[C@@H]2c2ccc(CO)cc2I)cc1, the composite z-score is reported as -0.443.
In the case of NCCCCCNC(=O)[C@H]1C[C@H]2C(=O)N3CCC[C@H]3C(=O)N2[C@H]1c1ccc(O)cc1, the composite z-score is reported as 0.336.
COCCCNC(=O)[C@@]1(CCS(=O)(=O)c2ccccc2)N=C(c2ccc(OCCCO)cc2)O[C@H]1c1ccccc1N=[N+]=[N-] gave a composite z-score of 0.467.
With COc1ccc([Si](C)(C)[C@@H]2[C@@H](CCn3cc(CCO)nn3)O[C@]3(C(=O)N(Cc4cccc(N5C(=O)c6cccc7cccc5c67)c4)c4ccccc43)[C@H]2C)cc1 the composite z-score was -0.0589.
Compound O=C1OCCC/C=C\[C@H]2OC34C=CCN(c5ccc6ccccc6c5)C(=O)[C@H]3N(CCCCCO)C(=O)[C@@H]4C12 (some centres undefined) has a composite z-score of -0.209.
Work on CN1C(=O)C2C=CC(C(O)c3ccccc3)N(N3CCCCC3)C2C1=O (centres undefined) yielded a composite z-score of 0.0301.
C=C(C(=O)CC[C@H](OC(C)=O)c1ccccc1OCCO)C(C)C showed a composite z-score of -0.188.
C=C(CCCC)C(=O)CC[C@@H](OC(C)=O)c1ccc(CO)o1 showed a composite z-score of -0.154.
In the case of CC(C)(C)OC(=O)CC[C@]1(C(=O)NCCN2CCOCC2)COC(c2ccc(OCCCO)cc2)=N1, the composite z-score is reported as 0.0227.
Compound C=CCOC(=O)[C@H]1[C@@H]2C(=O)O[C@@H](c3ccccc3)[C@@H](c3ccccc3)N2[C@@H](c2ccc(OCCOC(=O)[C@H]3C[C@H]4C(=O)N[C@@H](CCCCN(C)C)C(=O)N4[C@H]3c3cccc(OCCO)c3)cc2)[C@]12C(=O)Nc1ccc(I)cc12 has a composite z-score of 0.12.
Work on [N-]=[N+]=Nc1ccccc1C[C@]1(C(=O)NCc2ccccc2)N=C(c2ccc(OCCCO)cc2)O[C@H]1c1ccccc1N=[N+]=[N-] yielded a composite z-score of -0.156.
CCOC(=O)C1=CC[C@@H](c2ccccc2)N(S(=O)(=O)c2ccc(C)cc2)[C@H]1c1ccc(CC)cc1 gave a composite z-score of 0.0018.
Compound COCC(=C=CC[C@H](O)c1ccccc1OCCO)CCO has a composite z-score of 0.115.
COc1ccc(C(=O)Nc2ccc(CN3C(=O)[C@]4(O[C@H](CC(=O)N5CCC[C@H]5CO)[C@@H]([Si](C)(C)c5ccc(OC)cc5)[C@@H]4C)c4ccccc43)cc2)cc1 showed a composite z-score of 0.0785.
In the case of C=C(C)[C@@H]1CC=C(C(O)C2C=CC3C(=O)NC(=O)C3N2Nc2ccc(Cl)cc2Cl)CC1 (some centres undefined), the composite z-score is reported as 0.099.
With O=C1O[C@@H](c2ccccc2)[C@@H](c2ccccc2)N2[C@@H](c3ccc(OCCO)cc3)[C@]3(C(=O)Nc4ccc(C#CCCO)cc43)[C@@H](C(=O)NC[C@H](O)c3ccccc3)[C@H]12 the composite z-score was 0.288.
Work on O=C1[C@H]2C=C(Br)[C@H](C[C@@H]2OCCCCCCO)[C@@]12CO2 yielded a composite z-score of -0.024.
For C=CCNC(=O)[C@@H]1[C@H]2C(=O)O[C@H](c3ccccc3)[C@H](c3ccccc3)N2[C@H](c2ccc(OCCO)cc2)[C@@]12C(=O)N(C(=O)OCCOC)c1ccc(C#CCNC(N)=O)cc12, the composite z-score was 0.115.
In the case of O=C1NC(=O)C2C1C=CC(C(O)c1ccc(I)cc1)N2Nc1ccccn1 (centres undefined), the composite z-score is reported as -0.0216.
Work on COc1cc2c(cc1OC)CN(C(=O)[C@H]1[C@@H]3C(=O)O[C@@H](c4ccccc4)[C@@H](c4ccccc4)N3[C@@H](c3ccccc3OCCO)[C@]13C(=O)Nc1ccc(C#CCCO)cc13)CC2 yielded a composite z-score of -0.0567.
In the case of C=CCC(OC(C)=O)[C@@H]1[C@@H](N(Cc2ccc(-c3cccc(C(F)(F)F)c3)o2)C(=O)c2cccc3ccccc23)c2cc(OCCCO)ccc2N1C(=O)Cc1ccc2ccccc2c1 (some centres undefined), the composite z-score is reported as 0.374.
Work on C=CCN1C(=O)[C@]2(O[C@H](CCO)[C@@H]([Si](C)(C)c3ccc(OC)cc3)[C@@H]2C)c2cc(N(C=O)c3ccccc3)ccc21 yielded a composite z-score of -0.082.
With COC(=O)c1c2oc(c1C(=O)OC)C(=O)NC1(CCCCC1)c1cn(nn1)C[C@H](Cc1ccccc1)NC(=O)N[C@H](CO)CC2 the composite z-score was -0.05.
For CCN(CC)c1ccc(N2CC=CC34O[C@@H]5C=CCOC(=O)[C@@H]5[C@H]3C(=O)N(CCCCCCO)[C@@H]4C2=O)cc1 (some centres undefined), the composite z-score was -0.154.
